Assay outcomes as filed in PubChem BioAssay.
FMDV inh = blocks foot and mouth disease virus; Potency, µM (titrated, usually from 57.9 µM), most hits filed as inhibitors; 410,000 tested, 1.2% active; FMDV antiviral cell-based qHTS; calls by dose curve; tested in HEK293T cells; note: read-out not given here; nearly all actives have a fitted effect of over 45% in size
Sm TGR block = blocks Schistosoma mansoni thioredoxin glutathione reductase | Q962Y6 | purified TGR, DTNB reduction, TNB absorbance 405 nm | Potency, µM (top dose mostly 114 µM), hits mostly inhibitors | 360,000 tested, 3% active; active = well fitted inhibition curve with a large enough effect; inconclusive = small, poorly fitted or top-dose-only effect; inactive = no such curve, though single readings can be large or run the other way; note: nearly all actives have a fitted effect of over 60% in size
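TGR 20 nM + NADPH 100 uM (dispensed conc.), cpd preinc 15 min RT; start with NADPH (500 uM addition) then DTNB (15 mM addition). Kinetic TNB absorbance, 405 nm filter. Four-parameter Hill fit across titration.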
Shiga inhibitor = blocks Shiga toxin action in Vero cells; Vero cells, Shiga toxin protein synthesis inhibition reporter; inhibition, % at 38.7 µM; 290,000 tested, 9.2% active; AID 2315; in the data active = inhibition mostly above about 28%, no sharp cut-off; inactive = mostly below about 43%
Cycloheximide cs = affects cycloheximide protein synthesis inhibition readout, counter-screen. 300,000 tested, 12% active. AID 2314. max response, %. cell reporter, cycloheximide protein synthesis inhibition counterscreen; in the data active = max response mostly above about 13%, no sharp cut-off; inactive = mostly below about 14%; note: read at 38.3 µM for the half of the compounds with a filed dose
Hits are given with their value; [ ] = remark or other dose. Hits are enriched below; roughly 12% of the tested compounds scored in any of these assays.

`COc1ccc(CCC(C)N2CCC(Oc3ccc(C(=O)N4CCCC4)cc3)CC2)cc1` (stereo not given) gave FMDV inh inactive, Sm TGR block 28.2µM, Shiga inhibitor inactive and Cycloheximide cs inactive.
For CC(=O)Nc1cccc(C(=O)NCc2ccc3c(c2)CCN3C(=O)c2ccc(F)cc2)c1 the results were FMDV inh inactive and Sm TGR block inactive.
`O=C(Nc1ccc(F)cc1)c1ccc2c(=O)n3c(nc2c1)CCCCC3` gave FMDV inh inactive, Sm TGR block inactive, Shiga inhibitor 52 and Cycloheximide cs 24.
Cc1ccccc1NC(=O)OCc1cn(-c2ccc(Cl)cc2)nn1 was read as FMDV inh inactive, Sm TGR block inactive, Shiga inhibitor inactive and Cycloheximide cs inactive.
Screening Fc1ccc(Br)cc1C1C=C(c2cccnc2)Nc2ncnn21 (stereo not given) returned FMDV inh inactive, Sm TGR block inactive, Shiga inhibitor inactive and Cycloheximide cs inactive.
For Cc1ccc(Cl)cc1N1CCN(C(=O)Cc2c(C(=O)O)c(C)cn2C)CC1 the results were FMDV inh inactive and Sm TGR block inactive.
For COc1cc(-c2noc(-c3cccc(Cl)c3)n2)cc(OC)c1OC the results were FMDV inh inactive, Sm TGR block inactive, Shiga inhibitor inactive and Cycloheximide cs inactive.
For C=Cc1ccc(CSc2nc(-c3ccccc3Cl)nc3c2Cc2c(CO)cnc(C)c2O3)cc1 the results were FMDV inh inactive and Sm TGR block inactive.
Screening O=C(NCc1ccc(F)cc1)c1cnccn1 returned FMDV inh inactive, Sm TGR block inactive, Shiga inhibitor inactive and Cycloheximide cs 10.
`O=C(Nc1cccc(Br)c1)c1ccc(Cl)c(S(=O)(=O)N2CCOCC2)c1` gave Sm TGR block inactive, Shiga inhibitor inactive and Cycloheximide cs 21.3.
CCOc1ccc(C(=O)Nc2ncccc2Cl)cc1 was read as FMDV inh inactive, Sm TGR block inactive, Shiga inhibitor 71 and Cycloheximide cs 42.
C=CCS/C(N)=N\N=C\c1c(O)ccc2ccccc12 was read as FMDV inh inactive, Sm TGR block inactive, Shiga inhibitor 114.0 and Cycloheximide cs 43.6.
`O=C1c2ccccc2C(=O)c2c1cccc2N1CCCC1` gave FMDV inh inactive, Sm TGR block inactive, Shiga inhibitor 56 and Cycloheximide cs 43.
Screening c1ccc2c(c1)NCC1CCCN21 (stereo not given) returned FMDV inh inactive, Sm TGR block 32µM, Shiga inhibitor inactive and Cycloheximide cs inactive.
Nc1c(C(=O)NCc2ccco2)sc2nc3c(cc12)C(=O)CCC3 was read as FMDV inh inactive, Sm TGR block 8.9µM, Shiga inhibitor inactive and Cycloheximide cs inactive.
O=C1c2c([N+](=O)[O-])cc([N+](=O)[O-])cc2S(=O)N1Cc1ccccc1 (stereo not given) was read as FMDV inh inactive, Sm TGR block 40µM, Shiga inhibitor inactive and Cycloheximide cs inactive.
COc1ccccc1Cn1c(C)c(C(=O)NCc2cccc(C)c2)sc1=O was read as FMDV inh inactive.
For CCc1ccc(OC(=O)/C=C/c2ccco2)cc1 the results were FMDV inh inactive, Sm TGR block 28.2µM, Shiga inhibitor 30.1 and Cycloheximide cs 32.5.
COc1ccc(NC(=O)c2ccc(-c3ccccc3C(F)(F)F)o2)cc1 was read as FMDV inh inactive, Sm TGR block inactive, Shiga inhibitor inactive and Cycloheximide cs inactive.
Screening Cn1c(SCC(=O)c2ccc3c(c2)OCO3)nnc1C1COc2ccccc2O1 (stereo not given) returned FMDV inh inactive, Sm TGR block inactive, Shiga inhibitor inactive and Cycloheximide cs inactive.
For O=c1c2[nH]c3ccccc3c2nc2n1CCCS2 the results were FMDV inh inactive, Sm TGR block inactive, Shiga inhibitor 74 and Cycloheximide cs 38.
O=C(Nc1ccccc1Br)C1CCCN(S(=O)(=O)c2cccc3nsnc23)C1 (stereo not given) was read as FMDV inh inconclusive and Sm TGR block inactive.
`Cc1csc(Nc2ccccc2)[n+]1C` gave FMDV inh inactive, Sm TGR block inactive, Shiga inhibitor inactive and Cycloheximide cs 36.
Screening Cc1cnc(CNc2ccnc(-c3ccc(C(=O)N(C)C)cc3)n2)cn1 returned FMDV inh inactive.
Screening Cc1nc(C)c(-c2csc(Nc3ccc(S(N)(=O)=O)cc3)n2)s1 returned FMDV inh inactive, Sm TGR block inactive, Shiga inhibitor inactive and Cycloheximide cs inactive.
c1csc(-c2nnc(-c3ccc(N4CCOCC4)cc3)o2)c1 was read as FMDV inh inactive, Sm TGR block inactive, Shiga inhibitor 62.6 and Cycloheximide cs 47.1.
O=C(NC1CCCCC1)Oc1cc2oc(=O)sc2cc1Cl was read as FMDV inh 25.1µM, Sm TGR block inconclusive, Shiga inhibitor inactive and Cycloheximide cs 16.2.
`CCN(Cc1ccncc1)Cc1ccc2c(c1)CN(C(=O)c1cccc3c(C)c(C)[nH]c13)CCO2` gave FMDV inh inactive.
`NC(=O)c1cccc(-c2ccnc3c2CC(C(=O)Nc2cccc(C(F)(F)F)c2)O3)c1` (stereo not given) gave FMDV inh 28µM.
`COc1ccc(NC(=O)c2ccc3c(=O)n4nc(Nc5ccccc5C)sc4nc3c2)cc1Cl` gave FMDV inh inactive and Sm TGR block inactive.
CCOC(=O)N1CCc2c(sc(NCc3sccc3C)c2C(=O)Nc2ccc(OC)cc2OC)C1 was read as FMDV inh 32µM and Sm TGR block inconclusive.
Cc1ccc(CCNC(=O)C2CCN(c3nnc(C)c4c(C)n(-c5ccccc5)nc34)CC2)cc1 was read as FMDV inh inactive and Sm TGR block inactive.
`Cc1ccc(OCc2ccccc2C)c([N+](=O)[O-])n1` gave FMDV inh inactive, Sm TGR block inactive, Shiga inhibitor inactive and Cycloheximide cs 40.7.
COc1cc(O)ccc1C1CC(=O)Nc2c1c(=O)nc(SCc1ccccc1C)n2C (stereo not given) was read as FMDV inh inactive and Sm TGR block inactive.
`FC(F)c1nc2ccccc2[nH]1` gave FMDV inh inactive, Sm TGR block inconclusive, Shiga inhibitor inactive and Cycloheximide cs inactive.
`CC1=C(c2ccc(C(C)C)cc2)S(=O)(=O)N=C1N1CCC(C(=O)NCc2ccc(C)o2)CC1` gave FMDV inh inactive and Sm TGR block inactive.
Screening COc1ccc(NC(=O)NCCN2C(=O)C3C4C=CC(C4)C3C2=O)cc1 (stereo not given) returned FMDV inh inactive, Sm TGR block inactive, Shiga inhibitor 60 and Cycloheximide cs 32.
For Cc1cccc(N(C)C(=O)C2CCN(S(=O)(=O)c3cccc4nonc34)CC2)c1 the results were FMDV inh inactive and Sm TGR block inactive.
Screening O=C(NCc1ccco1)Nc1ccc2nsnc2c1 returned FMDV inh inactive, Sm TGR block inconclusive, Shiga inhibitor inactive and Cycloheximide cs 30.
Screening CCOC(=O)c1noc2ncn(CC(=O)Nc3ccc(OC)c(Cl)c3)c(=O)c12 returned FMDV inh inactive and Sm TGR block inactive.
`COc1ccccc1-c1noc(-c2ccco2)n1` gave FMDV inh inactive, Sm TGR block inactive, Shiga inhibitor 80 and Cycloheximide cs 51.
CC(=O)c1ccc(NS(=O)(=O)Cc2ccccc2)cc1 was read as Sm TGR block inactive, Shiga inhibitor inactive and Cycloheximide cs inactive.
